# Source: the supplement of paper PMC10849652
# The full data set covers some 8,800 targets. This sample favours those with a hit. About 0.5% of all pairs of compound and target were hits. Values without a mark were called inactive.
# Columns and labels:
# Test in all cases: log2 fold change, soluble protein after heating vs DMSO (PISA); higher = thermal stabilisation; K562 lysate, 10 uM; active = over 0.2 and 3.5 SD of the protein, either way, in both replicates (recomputed)
# [1] = compound: CCCS(=O)(=O)Nc1ccc(F)c(C(=O)c2c[nH]c3ncc(-c4ccc(Cl)cc4)cc23)c1F [vemurafenib]
# How it was run: (§1)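 Quantification was by TMTpro 16plex LC-MS/MS with equalised channel sums, applied to the supernatant after 21,000xg for 90 min. Samples were crude K562 extract at 1 mg/mL protein in PBS pH 7.4 with 1 mM MgCl2, treated with 10 μM compound for 30 min, heated for 3 min across 48°C-58°C, pooled and brought to 0.5% NP-40 at 4°C. Values are log-two fold changes in thermal stability relative to solvent controls, from duplicates.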
# [2] = compound: CCCS(=O)(=O)Nc1ccc(F)c(C(=O)c2c[nH]c3ncc(Cl)cc23)c1F
# How it was run: as §1
# [3] = compound: CCN(CCCOc1ccc2c(Nc3cc(CC(=O)Nc4cccc(F)c4)[nH]n3)ncnc2c1)CCOP(=O)(O)O [barasertib]
# How it was run: as §1
# [4] = compound: CC[C@@H]1C(=O)N(C)c2cnc(Nc3ccc(C(=O)NC4CCN(C)CC4)cc3OC)nc2N1C1CCCC1
# How it was run: as §1
# [5] = compound: CC[C@@H]1C(=O)N(C)c2cnc(Nc3ccc(C(=O)N[C@H]4CC[C@H](N5CCN(CC6CC6)CC5)CC4)cc3OC)nc2N1C(C)C [volasertib]
# How it was run: as §1
# [6] = compound: CCn1c(C(=O)N(C2CC2)C2CC2)cc2c3c(ncn3C)c(Nc3cc(C)n(C)n3)nc21
# How it was run: as §1
# [7] = compound: CCn1cc(-c2ccnc3[nH]c(-c4cccc(CN(C)C)c4)cc23)c(-c2ccc(NC(=O)N(C)C)cc2)n1
# How it was run: as §1
# [8] = compound: CN1CCC(CNc2ccc3ncc(-c4cccc(OC(F)(F)F)c4)n3n2)CC1
# How it was run: as §1
# [9] = compound: CN1CCN(CCOc2cc(OC3CCOCC3)c3c(Nc4c(Cl)ccc5c4OCO5)ncnc3c2)CC1 [saracatinib]
# How it was run: as §1
# [10] = compound: CN1CCN(c2nc(C3=C(c4c[nH]c5ccccc45)C(=O)NC3=O)c3ccccc3n2)CC1 [sotrastaurin]
# How it was run: as §1
# Chain of UniProt Q9BX10 (Q9BX10 whole entry, looked up): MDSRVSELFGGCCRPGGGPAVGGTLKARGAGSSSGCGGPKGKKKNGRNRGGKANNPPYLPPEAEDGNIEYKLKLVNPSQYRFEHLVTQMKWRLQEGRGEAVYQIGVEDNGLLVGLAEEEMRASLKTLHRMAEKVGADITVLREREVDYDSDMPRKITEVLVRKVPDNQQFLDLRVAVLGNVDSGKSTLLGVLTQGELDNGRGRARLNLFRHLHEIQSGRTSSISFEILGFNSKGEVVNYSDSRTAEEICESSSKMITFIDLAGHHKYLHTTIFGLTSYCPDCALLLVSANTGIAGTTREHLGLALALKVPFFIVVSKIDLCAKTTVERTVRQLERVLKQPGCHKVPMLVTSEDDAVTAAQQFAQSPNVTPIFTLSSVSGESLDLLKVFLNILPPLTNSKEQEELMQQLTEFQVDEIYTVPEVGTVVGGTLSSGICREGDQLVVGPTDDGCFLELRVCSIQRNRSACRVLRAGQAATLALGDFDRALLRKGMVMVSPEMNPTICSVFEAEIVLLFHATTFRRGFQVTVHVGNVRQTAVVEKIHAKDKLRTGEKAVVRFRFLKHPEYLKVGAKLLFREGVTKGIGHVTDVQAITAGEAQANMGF
# Chain of UniProt P15260 (P15260 whole entry, looked up): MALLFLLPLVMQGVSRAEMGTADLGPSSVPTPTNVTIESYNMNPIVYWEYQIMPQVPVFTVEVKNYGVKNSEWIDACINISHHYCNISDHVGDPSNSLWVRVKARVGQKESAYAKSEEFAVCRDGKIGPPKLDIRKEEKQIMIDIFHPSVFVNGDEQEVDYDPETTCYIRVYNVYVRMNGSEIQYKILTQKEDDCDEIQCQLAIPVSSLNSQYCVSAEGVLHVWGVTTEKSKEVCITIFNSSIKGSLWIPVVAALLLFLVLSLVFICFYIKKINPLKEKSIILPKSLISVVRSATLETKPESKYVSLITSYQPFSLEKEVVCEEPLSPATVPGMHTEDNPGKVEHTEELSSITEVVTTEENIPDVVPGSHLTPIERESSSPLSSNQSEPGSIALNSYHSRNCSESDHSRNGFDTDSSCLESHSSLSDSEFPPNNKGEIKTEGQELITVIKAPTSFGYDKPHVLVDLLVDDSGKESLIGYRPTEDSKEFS
# Chain of UniProt P17096 (P17096 whole entry, looked up): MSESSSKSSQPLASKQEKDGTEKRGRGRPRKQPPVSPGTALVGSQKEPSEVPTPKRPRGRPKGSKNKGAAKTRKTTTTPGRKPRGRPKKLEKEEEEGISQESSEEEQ
# Chain of UniProt Q16836 (Q16836 whole entry, looked up): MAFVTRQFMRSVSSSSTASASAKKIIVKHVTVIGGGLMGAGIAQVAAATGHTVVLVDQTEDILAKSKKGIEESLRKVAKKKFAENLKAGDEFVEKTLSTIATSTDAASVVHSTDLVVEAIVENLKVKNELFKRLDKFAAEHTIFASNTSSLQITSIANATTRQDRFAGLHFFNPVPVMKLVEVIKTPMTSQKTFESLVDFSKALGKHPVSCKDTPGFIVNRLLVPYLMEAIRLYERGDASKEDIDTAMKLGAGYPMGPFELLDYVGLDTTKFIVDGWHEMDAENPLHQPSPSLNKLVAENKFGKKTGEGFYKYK
# Chain of UniProt Q1KMD3 (Q1KMD3 whole entry, looked up): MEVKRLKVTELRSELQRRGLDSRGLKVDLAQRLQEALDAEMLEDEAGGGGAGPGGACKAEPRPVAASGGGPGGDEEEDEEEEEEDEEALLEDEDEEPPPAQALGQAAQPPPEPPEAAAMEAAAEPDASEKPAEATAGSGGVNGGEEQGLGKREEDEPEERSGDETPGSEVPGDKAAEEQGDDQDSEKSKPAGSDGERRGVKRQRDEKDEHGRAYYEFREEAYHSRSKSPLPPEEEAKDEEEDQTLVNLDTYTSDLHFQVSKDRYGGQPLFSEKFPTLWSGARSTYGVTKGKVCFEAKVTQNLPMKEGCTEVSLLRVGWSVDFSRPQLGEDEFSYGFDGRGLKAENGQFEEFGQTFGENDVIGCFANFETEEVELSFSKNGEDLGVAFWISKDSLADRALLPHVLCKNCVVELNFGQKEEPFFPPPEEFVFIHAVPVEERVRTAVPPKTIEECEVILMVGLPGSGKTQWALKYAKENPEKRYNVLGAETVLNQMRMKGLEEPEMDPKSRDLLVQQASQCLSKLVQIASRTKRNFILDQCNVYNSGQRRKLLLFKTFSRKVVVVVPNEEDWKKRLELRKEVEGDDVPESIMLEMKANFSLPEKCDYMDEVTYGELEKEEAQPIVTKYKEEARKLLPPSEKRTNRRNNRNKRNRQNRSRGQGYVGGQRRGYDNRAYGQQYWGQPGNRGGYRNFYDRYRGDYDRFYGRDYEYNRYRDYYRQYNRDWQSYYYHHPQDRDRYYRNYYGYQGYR
# Chain of UniProt Q99714 (Q99714 whole entry, looked up): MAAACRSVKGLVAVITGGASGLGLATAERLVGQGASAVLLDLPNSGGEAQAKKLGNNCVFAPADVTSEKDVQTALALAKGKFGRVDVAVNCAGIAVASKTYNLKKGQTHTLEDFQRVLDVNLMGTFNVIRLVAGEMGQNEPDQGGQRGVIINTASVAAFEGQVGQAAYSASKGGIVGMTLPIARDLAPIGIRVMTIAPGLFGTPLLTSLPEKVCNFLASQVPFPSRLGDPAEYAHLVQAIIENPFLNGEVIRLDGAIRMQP
# Chain of UniProt P28161 (P28161 whole entry, looked up): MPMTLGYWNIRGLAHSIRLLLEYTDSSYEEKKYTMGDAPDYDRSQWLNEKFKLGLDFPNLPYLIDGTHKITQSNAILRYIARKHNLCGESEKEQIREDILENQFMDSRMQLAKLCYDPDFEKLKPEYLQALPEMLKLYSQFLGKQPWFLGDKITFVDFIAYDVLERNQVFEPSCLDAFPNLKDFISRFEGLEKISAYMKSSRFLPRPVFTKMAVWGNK
# Chain of UniProt P23677 (P23677 whole entry, looked up): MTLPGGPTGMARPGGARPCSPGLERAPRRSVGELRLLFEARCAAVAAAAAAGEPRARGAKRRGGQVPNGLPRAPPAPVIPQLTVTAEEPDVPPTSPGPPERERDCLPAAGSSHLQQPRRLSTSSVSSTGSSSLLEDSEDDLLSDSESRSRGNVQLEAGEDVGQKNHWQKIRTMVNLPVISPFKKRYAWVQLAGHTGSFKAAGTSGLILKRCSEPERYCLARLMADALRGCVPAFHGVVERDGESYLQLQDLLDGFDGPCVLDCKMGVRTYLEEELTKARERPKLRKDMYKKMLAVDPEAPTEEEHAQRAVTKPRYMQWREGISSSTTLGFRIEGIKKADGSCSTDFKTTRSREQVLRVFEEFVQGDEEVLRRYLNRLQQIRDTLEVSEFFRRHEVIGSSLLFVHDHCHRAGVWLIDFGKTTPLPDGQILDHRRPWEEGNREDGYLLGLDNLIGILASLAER
# Chain of UniProt Q99795 (Q99795 whole entry, looked up): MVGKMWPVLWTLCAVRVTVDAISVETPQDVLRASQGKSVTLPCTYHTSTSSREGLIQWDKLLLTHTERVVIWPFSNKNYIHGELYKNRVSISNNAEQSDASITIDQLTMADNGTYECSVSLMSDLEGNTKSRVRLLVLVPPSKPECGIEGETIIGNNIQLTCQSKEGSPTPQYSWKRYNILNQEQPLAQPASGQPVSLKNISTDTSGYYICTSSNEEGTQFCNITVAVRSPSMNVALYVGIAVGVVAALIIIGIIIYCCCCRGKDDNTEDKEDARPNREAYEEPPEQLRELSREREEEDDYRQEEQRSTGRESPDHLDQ
# Chain of UniProt Q8IU81 (Q8IU81 whole entry, looked up): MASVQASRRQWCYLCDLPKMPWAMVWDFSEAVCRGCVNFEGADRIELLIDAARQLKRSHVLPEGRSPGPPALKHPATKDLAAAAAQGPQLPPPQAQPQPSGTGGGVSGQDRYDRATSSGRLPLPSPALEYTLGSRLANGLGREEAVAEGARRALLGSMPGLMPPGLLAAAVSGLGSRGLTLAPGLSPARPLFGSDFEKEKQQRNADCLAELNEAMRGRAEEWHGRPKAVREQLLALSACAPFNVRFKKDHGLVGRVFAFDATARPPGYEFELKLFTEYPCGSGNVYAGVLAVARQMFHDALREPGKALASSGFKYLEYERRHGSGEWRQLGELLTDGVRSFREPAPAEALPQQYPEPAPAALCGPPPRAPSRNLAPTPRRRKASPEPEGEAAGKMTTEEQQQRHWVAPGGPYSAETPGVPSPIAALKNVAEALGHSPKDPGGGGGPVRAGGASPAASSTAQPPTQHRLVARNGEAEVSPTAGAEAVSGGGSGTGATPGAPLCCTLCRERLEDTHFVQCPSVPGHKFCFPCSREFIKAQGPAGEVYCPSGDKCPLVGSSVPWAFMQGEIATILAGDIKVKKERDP
# Chain of UniProt Q7Z5Y7 (Q7Z5Y7 whole entry, looked up): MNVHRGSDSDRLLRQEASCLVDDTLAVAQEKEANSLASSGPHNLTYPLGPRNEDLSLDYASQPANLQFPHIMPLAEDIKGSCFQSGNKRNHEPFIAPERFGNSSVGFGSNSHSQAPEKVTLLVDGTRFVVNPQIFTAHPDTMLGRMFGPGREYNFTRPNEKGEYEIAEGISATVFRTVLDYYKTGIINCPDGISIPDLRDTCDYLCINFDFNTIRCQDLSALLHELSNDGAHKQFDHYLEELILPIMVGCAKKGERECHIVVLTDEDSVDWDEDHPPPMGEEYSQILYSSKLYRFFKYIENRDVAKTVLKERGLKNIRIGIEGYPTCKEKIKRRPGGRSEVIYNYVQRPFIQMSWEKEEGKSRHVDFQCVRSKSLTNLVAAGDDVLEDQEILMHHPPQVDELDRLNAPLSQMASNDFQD
Target,log2 fold change [1],log2 fold change [2],log2 fold change [3],log2 fold change [4],log2 fold change [5],log2 fold change [6],log2 fold change [7],log2 fold change [8],log2 fold change [9],log2 fold change [10]
HSD17B10 (UniProt Q99714),0.017,-0.016,-0.021,-0.006,-0.015,-0.022,-0.081,0.024,-0.022,-0.014
GPA33 (UniProt Q99795),-0.038,-0.014,-0.047,-0.011,0.081,-0.032,-0.925 (active),0.612 (active),-0.005,
HNRNPUL2 (UniProt Q1KMD3),0.024,0.017,0.038,0.005,-0.009,-0.012,-0.029,0.008,0.029,0.04
GTPBP2 (UniProt Q9BX10),0.005,0.005,0.034,-0.03,-0.104,0.043,0.124,-0.074,0.047,0.043
IMPDH2 (UniProt P12268),0.015,0.009,-0.056,-0.015,0.012,0.039,0.11,0.01,-0.001,-0.005
ITPKA (UniProt P23677),-0.007,0.019,0.041,-0.105,-0.065,-0.03,0,0.054,0.013,-0.045
IRF2BP1 (UniProt Q8IU81),0.015,0.023,-0.003,0.026,-0.088,0.014,0.037,-0.06,0,0.01
GSTM2 (UniProt P28161),-0.005,0.07,0.024,0.015,0.005,-0.027,0.131,-0.091,0.003,
IFNGR1 (UniProt P15260),0.182,-0.07,-0.051,0.234,0.08,-0.153,-0.641 (active),0.331,0.032,-0.018
KCTD20 (UniProt Q7Z5Y7),0.17,0.02,0.052,0.046,0.007,-0.055,0.018,-0.037,0.048,0.025
HMGA1 (UniProt P17096),0.023,-0.011,-0.05,0.051,0.02,-0.04,-0.323 (active),0.131,-0.001,0.012
HADH isoform 2 (UniProt Q16836),-0.032,-0.022,-0.049,0.002,0.004,0.009,0.066,-0.054,-0.096,0.004
GMPS (UniProt P49915),-0.006,-0.011,-0.008,-0.05,-0.046,-0.011,0.128,-0.047,0.014,-0.005
IMPDH2 (UniProt H0Y4R1),-0.047,0.114,0.134,0.195,0.001,-0.1,0.059,0.129,0.043,0.116
